Results filed as inconclusive are left out. Active and inactive are the calls of the source. Calls come from the whole dose curve; as a rule, active = well fitted curve in the direction sought with a large enough effect in the repeat runs; inconclusive = weak or mixed curves; inactive = no such curve, though single readings can be large; an effect the other way counts as inactive or inconclusive.
Experiments:
[1] = Caspase-3/7 induction in CHO-K1 cells by small molecules, qHTS cell viability counter screen (AID 1346979); note: nearly all actives have a fitted effect of over 35% in size; note: potency is the fitted concentration of half-maximal effect
Method in brief: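 Cells (CHO-K1, wild type) are plated at 1,500 per well and incubated 5hr. Test compounds in DMSO are then pinned in, followed by 16hr at 37C and 5% CO2. Viability is read by CellTiter-Fluor fluorescence after 1hr.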

[2] = Caspase-3/7 induction in HepG2 cells by small molecules, qHTS cell viability counter screen (AID 1346981); note: series mostly up to about 92 µM; nearly all actives have a fitted effect of over 30% in size
Method in brief: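 CellTiter-Fluor fluorescence measured viability in the same wells used for Caspase-Glo 3/7. HepG2 (wild type) at 2,000 cells/well were pre-incubated 5 hr, dosed, and given reagent at 16 hr, with 1 hr further at 37C.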

[3] = molecular target: Nuclear receptor subfamily 1 group I member 2 (Homo sapiens) (UniProt O75469); test: Human pregnane X receptor (PXR) small molecule agonists, qHTS assay (AID 1346982); note: nearly all actives have a fitted effect of over 35% in size; note: potency is the fitted concentration of half-maximal effect
Method in brief: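 Agonist mode: luminescence from ONE-Glo after 24 h compound exposure at 37C in HepG2 cells carrying hPXR-responsive CYP3A4 luciferase, plated in charcoal-stripped serum medium 5 h beforehand.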

[4] = molecular target: Nuclear receptor subfamily 1 group I member 2 (Rattus norvegicus) (UniProt Q9R1A7); test: Rat pregnane X receptor (rPXR) activation by small molecules, qHTS assay (AID 1346983); settings: rPXR luciferase reporter cells, One-Glo luminescence, 24 h; max activation: hits give high values; note: nearly all actives have a fitted effect of over 20% in size
Method in brief: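 Cell-based rPXR activation assay: rPXR cells, 2,000 per well, rested 5hr at 37 C, then exposed to compounds in DMSO for 24 hr at 37 C. Luciferase activity read by One-Glo luminescence after 30 min at room temperature.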

[5] = molecular target: Nuclear receptor subfamily 1 group I member 2 (Homo sapiens) (UniProt O75469); test: CYP3A4 induction through human pregnane X receptor (PXR) by small molecules, qHTS assay (AID 1346984); note: nearly all actives have a fitted effect of over 40% in size
Method in brief: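 Read-out is luminescence after One-Glo addition, following a 3 hr, 37C incubation with Luciferin-IPA CYP3A4 substrate (3uM final). Before that, compounds were on DPX-2 cells (HepG2 co-transfected with PXR element plus CYP3A4-promoter luciferase) for 24 hr at 37C.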

[6] = molecular target: Nuclear receptor subfamily 1 group I member 2 (Homo sapiens) (UniProt O75469); test: Human pregnane X receptor (PXR) activation by small molecules, qHTS assay (AID 1346985); note: nearly all actives have a fitted effect of over 40% in size; note: potency is the fitted concentration of half-maximal effect
Method in brief: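 DPX-2 cells (HepG2 co-transfected with a PXR response element and a CYP3A4-promoter luciferase construct) were seeded at 2,000 per well, rested 5 hr at 37C, then exposed to DMSO-dissolved compounds for 24 hr. Activation was read as luciferase luminescence.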

[7] = molecular target: Cytochrome P450 2C9 (Homo sapiens) (UniProt P11712); test: Cytochrome P450 Family 2 Subfamily C Member 9 (CYP2C9) small molecule antagonists: luciferase reporter qHTS assay (AID 1671198); note: nearly all actives have a fitted effect of over 50% in size; note: potency is the fitted concentration of half-maximal effect
Method in brief: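 P450-Glo proluciferin substrate with CYP2C9 enzyme; 10 min RT preincubation, then NADPH regeneration 1 h at 37C; luciferin detection reagent 20 min RT, luminescence in relative luminescence units.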

[8] = molecular target: Voltage-gated inwardly rectifying potassium channel KCNH2 (Homo sapiens) (UniProt Q12809); test: Human Ether-a-go-go-Related Gene (hERG) channel small molecule antagonists: fluorescence cell-based qHTS assay (AID 1671200);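 note: hERG-expressing U2OS cells given a thallium stimulus after FluxOR II dye loading; series mostly up to about 77 µM; nearly all actives have a fitted effect of over 50% in size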
Method in brief: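 Channel function was assessed by thallium flux. Cells seeded the previous day and kept at 37 C took up FluxOR II dye over 1 h in the dark at room temperature, then sat another 10 min before stimulation.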

[9] = molecular target: Cytochrome P450 3A4 (Homo sapiens) (UniProt P08684); test: Cytochrome P450 Family 3 Subfamily A Member 4 (CYP3A4) small molecule antagonists: luciferase reporter qHTS assay (AID 1671201); note: nearly all actives have a fitted effect of over 50% in size; note: potency is the fitted concentration of half-maximal effect
Method in brief: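 Compounds in DMSO were pin-transferred onto CYP3A4 enzyme-substrate mix and held 10 min at room temperature. NADPH regenerating solution started the reaction for 1 h; luciferin detection reagent stopped it, and luminescence was read after 20 min.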

[10] = molecular target: Cytochrome P450 2D6 (Homo sapiens) (UniProt P10635); test: Cytochrome P450 Family 2 Subfamily D Member 6 (CYP2D6) small molecule antagonists: luciferase reporter qHTS assay (AID 1671196); note: nearly all actives have a fitted effect of over 50% in size; note: potency is the fitted concentration of half-maximal effect
Method in brief: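 CYP2D6 activity was followed as luminescence from its luciferin product after a 1 h NADPH-driven reaction at room temperature. Enzyme-substrate mix and compound were pre-incubated for 10 min, and the signal was read 20 min after adding detection reagent.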

[11] = molecular target: Cytochrome P450 2C19 (Homo sapiens) (UniProt P33261); test: Cytochrome P450 Family 2 Subfamily C Member 19 (CYP2C19) small molecule antagonists: luciferase reporter qHTS assay (AID 1671197); note: nearly all actives have a fitted effect of over 65% in size; note: potency is the fitted concentration of half-maximal effect
Method in brief: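 P450-Glo CYP2C19 system: enzyme-substrate mix with compound 10 min at room temperature, then NADPH regeneration solution, 1 h at 37C. Proluciferin-to-luciferin conversion detected by luminescence after 20 min with detection reagent; ketoconazole as positive control.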

[12] = molecular target: Cytochrome P450 1A2 (Homo sapiens) (UniProt P05177); test: Cytochrome P450 Family 1 Subfamily A Member 2 (CYP1A2) small molecule antagonists: luciferase reporter qHTS assay (AID 1671199); note: nearly all actives have a fitted effect of over 50% in size; note: potency is the fitted concentration of half-maximal effect
Method in brief: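 Luminescence from luciferin formed by CYP1A2 from a proluciferin substrate, read 20 min after detection reagent. Compound was pre-incubated 10 min with enzyme-substrate, and reaction started with NADPH regeneration solution for 1 h at room temperature; furafylline control.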

[13] = Caspase-3/7 induction in CHO-K1 cells by small molecules, qHTS assay (AID 1346980); note: nearly all actives have a fitted effect of over 15% in size
Method in brief: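 Wild-type CHO-K1 cells exposed to compounds for 17hr at 37 C, 5% CO2. Caspase-3/7 activity then measured by Caspase-Glo 3/7 luminescence after 30min at room temperature.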
% is set by controls: 0 for no effect and ±100 for the full control effect.

Cytochrome P450 2C9 (Homo sapiens), sequence (P11712 whole entry, looked up): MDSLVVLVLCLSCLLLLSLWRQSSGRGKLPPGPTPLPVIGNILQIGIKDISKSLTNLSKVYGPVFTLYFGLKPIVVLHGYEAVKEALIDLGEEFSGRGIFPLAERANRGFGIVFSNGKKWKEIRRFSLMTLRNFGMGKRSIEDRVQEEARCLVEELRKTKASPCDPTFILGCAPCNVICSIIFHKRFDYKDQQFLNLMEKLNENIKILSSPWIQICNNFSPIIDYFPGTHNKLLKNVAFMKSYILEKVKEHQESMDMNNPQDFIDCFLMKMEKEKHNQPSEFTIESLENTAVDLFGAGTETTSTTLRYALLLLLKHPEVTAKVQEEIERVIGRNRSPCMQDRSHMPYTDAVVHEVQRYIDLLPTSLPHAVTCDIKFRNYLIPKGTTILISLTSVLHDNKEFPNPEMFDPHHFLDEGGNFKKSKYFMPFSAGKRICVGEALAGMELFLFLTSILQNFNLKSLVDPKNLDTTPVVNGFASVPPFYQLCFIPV
Voltage-gated inwardly rectifying potassium channel KCNH2 (Homo sapiens), sequence (Q12809 whole entry, looked up): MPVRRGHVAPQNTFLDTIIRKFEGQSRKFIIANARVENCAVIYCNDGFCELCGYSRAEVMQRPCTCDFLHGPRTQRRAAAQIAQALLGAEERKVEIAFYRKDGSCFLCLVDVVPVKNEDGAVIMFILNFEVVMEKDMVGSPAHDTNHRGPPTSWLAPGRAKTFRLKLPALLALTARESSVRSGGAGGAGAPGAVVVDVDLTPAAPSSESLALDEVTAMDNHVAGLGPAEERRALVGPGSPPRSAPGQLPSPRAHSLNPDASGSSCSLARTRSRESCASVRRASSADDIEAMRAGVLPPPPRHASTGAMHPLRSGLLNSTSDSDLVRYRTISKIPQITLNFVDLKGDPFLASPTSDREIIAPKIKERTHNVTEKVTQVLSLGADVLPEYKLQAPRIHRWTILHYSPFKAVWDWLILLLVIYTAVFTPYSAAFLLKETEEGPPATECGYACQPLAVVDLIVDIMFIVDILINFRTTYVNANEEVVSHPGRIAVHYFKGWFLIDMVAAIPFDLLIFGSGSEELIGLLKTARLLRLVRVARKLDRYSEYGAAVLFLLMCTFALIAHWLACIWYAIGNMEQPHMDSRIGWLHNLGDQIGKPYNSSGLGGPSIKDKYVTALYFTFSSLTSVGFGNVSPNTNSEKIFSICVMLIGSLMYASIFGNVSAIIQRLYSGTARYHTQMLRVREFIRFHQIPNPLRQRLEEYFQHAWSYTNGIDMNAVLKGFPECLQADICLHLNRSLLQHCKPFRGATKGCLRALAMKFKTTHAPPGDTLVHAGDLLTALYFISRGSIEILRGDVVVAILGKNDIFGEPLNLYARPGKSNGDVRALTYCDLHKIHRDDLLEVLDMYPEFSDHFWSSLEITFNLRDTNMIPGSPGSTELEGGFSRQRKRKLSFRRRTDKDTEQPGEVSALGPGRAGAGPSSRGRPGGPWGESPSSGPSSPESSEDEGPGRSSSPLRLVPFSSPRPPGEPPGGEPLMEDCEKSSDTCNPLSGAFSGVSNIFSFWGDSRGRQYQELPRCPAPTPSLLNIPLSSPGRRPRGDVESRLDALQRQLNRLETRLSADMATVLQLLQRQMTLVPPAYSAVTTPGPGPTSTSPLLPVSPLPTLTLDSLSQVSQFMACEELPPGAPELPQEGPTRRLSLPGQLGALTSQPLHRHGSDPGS
Cytochrome P450 2C19 (Homo sapiens), sequence (P33261 whole entry, looked up): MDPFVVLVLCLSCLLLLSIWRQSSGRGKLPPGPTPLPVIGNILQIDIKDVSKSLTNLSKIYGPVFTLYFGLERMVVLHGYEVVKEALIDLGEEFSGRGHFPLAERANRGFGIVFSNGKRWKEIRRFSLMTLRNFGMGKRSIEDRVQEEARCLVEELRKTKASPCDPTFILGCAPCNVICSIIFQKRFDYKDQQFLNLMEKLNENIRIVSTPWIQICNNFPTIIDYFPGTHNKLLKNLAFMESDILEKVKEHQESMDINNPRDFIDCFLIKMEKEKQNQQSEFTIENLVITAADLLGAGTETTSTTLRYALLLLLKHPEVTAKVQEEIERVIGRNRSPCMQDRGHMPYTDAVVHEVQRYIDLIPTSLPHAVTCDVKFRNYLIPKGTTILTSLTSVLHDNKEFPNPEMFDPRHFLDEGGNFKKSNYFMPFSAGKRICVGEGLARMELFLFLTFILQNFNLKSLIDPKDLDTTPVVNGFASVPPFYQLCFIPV
Cytochrome P450 3A4 (Homo sapiens), sequence (P08684 whole entry, looked up): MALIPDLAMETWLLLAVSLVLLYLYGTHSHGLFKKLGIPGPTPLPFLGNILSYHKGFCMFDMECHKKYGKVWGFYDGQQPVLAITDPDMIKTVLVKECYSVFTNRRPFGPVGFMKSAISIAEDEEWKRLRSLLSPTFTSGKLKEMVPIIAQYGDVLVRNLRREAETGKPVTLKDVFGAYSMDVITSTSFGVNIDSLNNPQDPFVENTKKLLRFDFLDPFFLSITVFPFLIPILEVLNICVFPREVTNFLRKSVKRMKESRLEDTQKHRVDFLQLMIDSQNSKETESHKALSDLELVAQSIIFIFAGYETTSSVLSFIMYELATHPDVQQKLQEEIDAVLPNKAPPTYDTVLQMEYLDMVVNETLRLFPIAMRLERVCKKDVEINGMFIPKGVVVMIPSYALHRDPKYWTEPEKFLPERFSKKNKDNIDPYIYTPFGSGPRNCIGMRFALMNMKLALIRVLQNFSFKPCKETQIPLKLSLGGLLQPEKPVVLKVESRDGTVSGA
Cytochrome P450 2D6 (Homo sapiens), sequence (P10635 whole entry, looked up): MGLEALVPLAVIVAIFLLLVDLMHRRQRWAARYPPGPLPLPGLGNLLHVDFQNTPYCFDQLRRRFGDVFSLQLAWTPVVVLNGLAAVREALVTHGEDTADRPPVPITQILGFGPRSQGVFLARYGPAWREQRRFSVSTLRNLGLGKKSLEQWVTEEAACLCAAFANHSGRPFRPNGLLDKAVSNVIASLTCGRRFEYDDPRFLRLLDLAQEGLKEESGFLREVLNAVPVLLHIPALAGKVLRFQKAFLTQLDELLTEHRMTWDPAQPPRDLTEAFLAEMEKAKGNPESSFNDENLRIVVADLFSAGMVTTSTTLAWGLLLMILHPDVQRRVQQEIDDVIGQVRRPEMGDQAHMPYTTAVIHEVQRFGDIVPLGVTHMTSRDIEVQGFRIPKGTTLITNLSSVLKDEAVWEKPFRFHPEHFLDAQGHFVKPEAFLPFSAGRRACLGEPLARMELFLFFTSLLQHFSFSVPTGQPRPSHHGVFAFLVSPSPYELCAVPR
Cytochrome P450 1A2 (Homo sapiens), sequence (P05177 whole entry, looked up): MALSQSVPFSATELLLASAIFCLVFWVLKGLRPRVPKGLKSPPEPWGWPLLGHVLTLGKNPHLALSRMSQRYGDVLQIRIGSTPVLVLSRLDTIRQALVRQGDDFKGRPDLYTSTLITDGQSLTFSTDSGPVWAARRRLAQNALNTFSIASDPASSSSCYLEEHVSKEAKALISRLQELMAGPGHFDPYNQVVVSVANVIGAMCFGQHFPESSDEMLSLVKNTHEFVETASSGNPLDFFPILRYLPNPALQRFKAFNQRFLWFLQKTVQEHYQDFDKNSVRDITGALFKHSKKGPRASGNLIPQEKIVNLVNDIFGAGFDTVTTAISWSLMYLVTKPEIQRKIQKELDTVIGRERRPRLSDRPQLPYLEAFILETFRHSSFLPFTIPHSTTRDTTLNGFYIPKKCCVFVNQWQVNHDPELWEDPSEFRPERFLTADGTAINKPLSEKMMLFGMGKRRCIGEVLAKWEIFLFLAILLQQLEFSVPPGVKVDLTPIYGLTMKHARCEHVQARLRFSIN
Nuclear receptor subfamily 1 group I member 2 (Homo sapiens), sequence (O75469 whole entry, looked up): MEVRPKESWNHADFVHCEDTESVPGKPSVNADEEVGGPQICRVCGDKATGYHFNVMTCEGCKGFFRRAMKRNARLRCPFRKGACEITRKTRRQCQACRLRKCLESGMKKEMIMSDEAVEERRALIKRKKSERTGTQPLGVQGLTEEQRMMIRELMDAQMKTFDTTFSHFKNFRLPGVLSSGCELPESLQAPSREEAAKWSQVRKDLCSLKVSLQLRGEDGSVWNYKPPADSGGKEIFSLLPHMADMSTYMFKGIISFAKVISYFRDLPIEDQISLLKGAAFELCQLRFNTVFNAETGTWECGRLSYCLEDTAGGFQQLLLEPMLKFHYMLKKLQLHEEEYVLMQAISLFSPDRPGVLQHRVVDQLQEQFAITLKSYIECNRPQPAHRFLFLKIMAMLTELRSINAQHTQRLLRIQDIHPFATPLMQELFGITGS
Nuclear receptor subfamily 1 group I member 2 (Rattus norvegicus), sequence (Q9R1A7 whole entry, looked up): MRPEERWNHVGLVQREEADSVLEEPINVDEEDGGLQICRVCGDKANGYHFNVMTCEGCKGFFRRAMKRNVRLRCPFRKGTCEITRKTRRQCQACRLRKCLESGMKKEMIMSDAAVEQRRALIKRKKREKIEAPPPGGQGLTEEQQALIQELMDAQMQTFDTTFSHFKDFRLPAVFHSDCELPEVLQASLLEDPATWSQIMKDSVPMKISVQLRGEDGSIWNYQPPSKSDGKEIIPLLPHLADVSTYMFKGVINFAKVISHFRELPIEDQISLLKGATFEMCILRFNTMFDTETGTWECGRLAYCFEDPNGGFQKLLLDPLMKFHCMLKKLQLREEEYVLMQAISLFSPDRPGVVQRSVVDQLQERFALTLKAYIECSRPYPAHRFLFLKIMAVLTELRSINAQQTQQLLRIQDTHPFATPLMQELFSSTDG

CCOC(=S)SSC(=S)OCC
inactive: Potency [1] | Potency [2] | Potency [3] | max activation [4] -2.15% | Potency [5] | Potency [6] | Potency [8] | Potency [9]
active: Potency [7] 17.8 µM

CC(C)(C)c1cc(CO)cc(C(C)(C)C)c1O
active: Potency [10] 72.4 µM | Potency [11] 25.7 µM | Potency [7] 32.3 µM | Potency [9] 36.3 µM
inactive: Potency [2] | Potency [12] | Potency [8]

CCCCCCCC/C=C\CCCCCCCC(N)=O
active: Potency [3] 15.3 µM | Potency [10] 50.2 µM | Potency [12] 35.6 µM
inactive: Potency [1] | Potency [13] | Potency [2] | Potency [11] | Potency [7] | Potency [8] | Potency [9]

CC(C)CC=O
active: Potency [11] 35.6 µM
inactive: Potency [1] | Potency [13] | Potency [2] | Potency [10] | Potency [12] | Potency [8]

CN(C(=O)CCCOc1ccc2[nH]c(=O)ccc2c1)C1CCCCC1
active: Potency [3] 15 µM
inactive: Potency [13] | Potency [2] | Potency [10] | Potency [12] | Potency [8]

C=C(C)C(=O)OCCN(C)C
active: Potency [11] 36 µM | Potency [9] 36 µM
inactive: Potency [1] | Potency [13] | Potency [2] | Potency [3] | Potency [10] | Potency [12] | Potency [8]

FC(F)(F)C(F)(F)C(F)(F)C(F)(F)C(F)(F)C(F)(F)CCI
inactive: Potency [1] | Potency [2] | Potency [3] | Potency [11] | Potency [12] | Potency [9]

Cc1ccccn1
inactive: Potency [1] | Potency [13] | Potency [2] | max activation [4] -5.22% | Potency [8]

CC/C(=C\C(=N/O)C(N)=O)C(C)[N+](=O)[O-] (centres undefined)
inactive: Potency [1] | Potency [13] | Potency [2] | Potency [3] | Potency [10] | Potency [11] | Potency [7] | Potency [12] | Potency [8] | Potency [9]

O=C1Nc2cc(Cl)ccc2Oc2ccccc21
inactive: Potency [1] | Potency [13] | Potency [3] | Potency [10] | Potency [9]
active: Potency [11] 15.5 µM | Potency [12] 1.95 µM

CCCCCCCCN(C)C
inactive: Potency [1] | Potency [13] | Potency [2] | Potency [3] | Potency [10] | Potency [11] | Potency [12] | Potency [8] | Potency [9]

COc1ccc2[nH]c(S(=O)Cc3ncc(C)c(OC)c3C)nc2n1 (centres undefined)
active: Potency [6] 25.1 µM | Potency [11] 34.7 µM | Potency [7] 17.4 µM | Potency [12] 24.5 µM
inactive: Potency [2] | Potency [5] | Potency [8]

CCOC(=O)CC(=O)c1cc(F)c(Cl)nc1Cl
inactive: Potency [1] | Potency [13] | Potency [2] | Potency [3] | Potency [10] | Potency [9]

CC(C)(C)c1ccc(OCC2CO2)cc1 (centres undefined)
inactive: Potency [13] | Potency [8] | Potency [9]
active: Potency [1] 55.6 µM | Potency [11] 64.6 µM | Potency [7] 72.4 µM

From PubChem BioAssay (Tox21)
